In the library only some 11% were active in any assay of this set; here they are far more common.
L3MBTL1 block: L3MBTL1 (human) inhibition; hit rate 0.66% among 230,000; AID 485360; AlphaScreen L3MBTL1–H3K9me1 peptide binding; Potency, µM (highest dose often 57.1 µM), for inactives: at the highest dose activity, negative = inhibition, hits mostly inhibitors; also: % is scaled to controls: 0 for no effect and ±100 for the full control effect; nearly all actives have a fitted effect of over 60% in size
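Read-out is AlphaScreen signal from streptavidin donor and nickel chelate acceptor beads (10 ug/mL final each) bridging L3MBTL1 (50 nM) and biotinylated K9-monomethylated H3(1-15) peptide (75 nM), after 30 min compound exposure at room temperature.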
JMJD2A Tudor inh: inhibitors of human JMJD2A Tudor domain. O75164. AlphaScreen JMJD2A-Tudor / H3K4me3 peptide binding. Potency, µM (doses to about 114 µM), for inactives: top-dose activity change, negative = inhibition, hits mostly inhibitors. hit rate 4.4% among 390,000. AID 504339; also: % is scaled to controls: 0 for no effect and ±100 for the full control effect; nearly all actives have a fitted effect of over 50% in size
Target sequence (O75164 whole entry, looked up, the tested form may be a part): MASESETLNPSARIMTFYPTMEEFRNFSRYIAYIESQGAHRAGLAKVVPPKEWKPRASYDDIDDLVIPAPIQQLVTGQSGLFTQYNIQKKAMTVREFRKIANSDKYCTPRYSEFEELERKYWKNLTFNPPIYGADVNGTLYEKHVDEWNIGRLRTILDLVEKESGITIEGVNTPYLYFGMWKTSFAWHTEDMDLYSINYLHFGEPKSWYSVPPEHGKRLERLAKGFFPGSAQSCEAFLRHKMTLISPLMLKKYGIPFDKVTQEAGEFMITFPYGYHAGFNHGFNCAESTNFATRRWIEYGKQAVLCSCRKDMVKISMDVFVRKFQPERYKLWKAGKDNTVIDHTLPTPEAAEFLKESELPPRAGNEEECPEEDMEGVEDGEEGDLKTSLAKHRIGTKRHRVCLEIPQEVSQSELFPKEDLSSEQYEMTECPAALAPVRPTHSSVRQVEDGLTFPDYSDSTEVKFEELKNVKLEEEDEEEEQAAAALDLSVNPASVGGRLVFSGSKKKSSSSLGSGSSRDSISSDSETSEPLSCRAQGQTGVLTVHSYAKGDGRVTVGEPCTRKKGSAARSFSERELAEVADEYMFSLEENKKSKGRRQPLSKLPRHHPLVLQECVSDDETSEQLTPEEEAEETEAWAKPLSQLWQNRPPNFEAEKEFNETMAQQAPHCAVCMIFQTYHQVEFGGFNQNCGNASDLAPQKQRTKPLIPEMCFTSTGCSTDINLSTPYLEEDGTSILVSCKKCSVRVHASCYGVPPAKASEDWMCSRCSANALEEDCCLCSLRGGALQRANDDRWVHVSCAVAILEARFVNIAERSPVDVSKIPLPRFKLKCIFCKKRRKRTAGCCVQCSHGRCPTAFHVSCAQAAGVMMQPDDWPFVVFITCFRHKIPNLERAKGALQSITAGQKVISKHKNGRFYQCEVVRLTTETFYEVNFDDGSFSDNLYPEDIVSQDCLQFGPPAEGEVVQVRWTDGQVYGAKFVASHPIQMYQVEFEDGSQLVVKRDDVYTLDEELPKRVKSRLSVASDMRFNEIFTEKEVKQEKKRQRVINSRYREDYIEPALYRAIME
HP1b binding inh: inhibitors of HP1-beta chromodomain binding to methylated histone tails; P83916; AlphaScreen HP1-beta / biotin-H3K9me3 peptide binding; Potency, µM (top dose mostly 114 µM), without a hit: at the top dose activity change, negative = inhibition, actives largely listed as inhibitors; hit rate 0.56% among 390,000; AID 540317; also: nearly all actives have a fitted effect of over 70% in size
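AlphaScreen: HP1-beta (50 nM) preformed 30 min with biotin-H3(1-18)K9me3 peptide (50 nM) in PBS pH 7.4, 0.01% Tween-20. Compound added for 30 min at RT, then streptavidin donor/nickel chelate acceptor beads (10 ug/mL) for 30 min.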
G9a inh: blocks human histone lysine methyltransferase G9a; Q96KQ7; G9a H3K9 monomethylation, AlphaScreen, 2 h; Potency, µM (highest dose often 102 µM), inactives show top-dose activity, negative = inhibition, actives largely listed as inhibitors; hit rate 8.8% among 350,000; also: % is scaled to controls: 0 for no effect and ±100 for the full control effect; nearly all actives have a fitted effect of over 75% in size
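Chemiluminescent proximity detection of H3K9 monomethylation, read after 10 min bead incubation in the dark. Reaction: 20 nM G9a, 500 nM biotin-H3K9 peptide, 20 uM SAM cofactor, 2 h, room temperature, following 15 min enzyme-compound preincubation.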
BAZ2B block: blocks human BAZ2B; Q9UIF8; Potency, µM (highest dose often 114 µM), for the others: at the top dose activity change, negative = inhibition, actives largely listed as inhibitors; AID 504333; hit rate 4.4% among 360,000; AlphaScreen BAZ2B-H3K14Ac peptide displacement; also: % is scaled to controls: 0 for no effect and ±100 for the full control effect; nearly all actives have a fitted effect of over 60% in size
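BAZ2B 50 nM plus b-H3(5-23)K14Ac 50 nM, PBS pH 7.4/0.01% Tween-20, 30 min RT; compound added (max 110 uM), 30 min RT; streptavidin donor/Ni-chelate acceptor beads 10 ug/mL final, 20 min dark; AlphaScreen read.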
Active calls of the source: *; ? = inconclusive; · = no result shown; [ ] = another dose, or the depositor's remark. Calls follow the shape of the dose curve; as a rule, active = well fitted inhibition curve with a large enough effect; inconclusive = small, poorly fitted or top-dose-only effect; inactive = no such curve, though single readings can be large or run the other way. Potency is read from the fitted curve at half-maximal effect.

SMILES	L3MBTL1 block	JMJD2A Tudor inh	HP1b binding inh	G9a inh	BAZ2B block
CC(=O)Nc1ccc(S(=O)(=O)N2C(C)CCCC2C)cc1 (stereo not given)	·	-12.8%	24.6%	56.2µM*	-31.5%
Cc1cc(S(=O)(=O)c2ccc([N+](=O)[O-])cn2)ccc1Br	·	-11.8%	32.1%	·	·
Cc1nn(C)c(C)c1S(=O)(=O)N(CC(=O)N1CCN(c2ccccc2)CC1)c1ccc(C(C)C)cc1	·	-16.2%	20.1%	-15.9%[59 µM]	-10.7%
Cc1ccccc1NC(=O)CCn1nc(-c2ccccc2)c2ccccc2c1=O	·	-6.7%	-9.4%	-2.6%[59 µM]	2.2%
COC(=O)C(CC(=O)c1ccc(C)cc1)n1nc(C)cc1C (stereo not given)	1.7%	1.3%	45.6%	79.4µM*	-28.3%
CCN(CC)CCN(C(=O)CCOc1ccccc1)c1nc2c(F)cc(F)cc2s1	·	-9.0%	34.4%	?	·
Cc1ccc(-c2csc(N(CCO)CCCn3c(C(F)(F)F)nc4ccccc43)n2)cc1	-20.1%	-34.0%	5.0%	44.7µM*	?
Cc1ccc(C)n1-c1nnc(N2CCC(C(=O)NCCCN3CCN(C)CC3)CC2)s1	1.5%	-35.2%	19.7%	·	-7.7%
NC(=O)CC(NC(=O)Cc1ccc(Br)cc1)c1ccc(NCc2ccccn2)c([N+](=O)[O-])c1 (stereo not given)	·	?	1.4%	-108.4%[59 µM]	79.4µM*
COc1ccc(/C=C2\Oc3cc(OCC(N)=O)ccc3C2=O)cc1OC	·	-11.7%	36.6%	-9.1%	1.7%
O=C(CCNS(=O)(=O)c1cccc2nsnc12)Nc1ccc(F)cc1	·	6.5%	21.3%	-5.2%[59 µM]	0.8%
CCOc1ccc(NC(=O)C2CCN(c3nnc(C)c4c(C)n(-c5ccccc5)nc34)CC2)cc1	·	-12.8%	23.0%	-6.5%[59 µM]	-10.0%
COc1ccc(O)c(CN2CCCC(N3CCN(c4ccc(F)cc4)CC3)C2)c1 (stereo not given)	-13.8%	-32.1%	-3.8%	?	?
CCOc1ccc(-c2cc(C(=O)NCCc3ccccc3)c3c(-c4ccc(C)cc4)[nH]nc3n2)cc1	·	-1.0%	38.4%	13.5%[59 µM]	25.1%
Cc1ccc2nc(-c3ccc(N4C(=NC(=O)CCC(=O)O)SC5CS(=O)(=O)CC54)cc3)sc2c1 (stereo not given)	12.6µM*	?	?	44.7µM*	?
COc1cccc(C2=NN(C(C)=O)C(c3cn(-c4ccccc4)nc3-c3cccs3)C2)c1 (stereo not given)	·	3.7%	25.1%	17.0%[59 µM]	-8.0%
O=c1[nH]c(/C=C/c2cccc([N+](=O)[O-])c2)c([N+](=O)[O-])c(=O)[nH]1	13.4%	-4.1%	-6.4%	79.4µM*	12.7%
CCC(=O)NC(/C=C/c1ccccc1)c1cc([N+](=O)[O-])c2cccnc2c1O (stereo not given)	6.3%	·	·	3.16µM*	4.47µM*
Cc1cccc(OCCn2c(CCNC(=O)C3CCCCC3)nc3ccccc32)c1	·	6.9%[57.1 µM]	6.0%[57 µM]	·	·
C#CCOCCOCCOCCNc1nc(N2CCN(C(=O)[C@H](CCC(=O)O)n3cc([C@@H](N)[C@H](C)CC)nn3)CC2)nc(N2CCN(C(=O)[C@H](CCCCN)n3cc([C@@H](N)CC(N)=O)nn3)CC2)n1	-7.1%	5.62µM*	-14.3%	·	·
CCn1cc(C(=O)Nc2ccc(C(C)C)cc2)c2cc(OC)c(OC)cc2c1=O	·	-7.2%	36.9%	-0.7%[59 µM]	0.1%
COc1ccc(-c2noc(N3CCC(C(=O)N(C)c4cc(Cl)ccc4OC)CC3)n2)cc1	·	-21.1%	25.8%	2.5%[59 µM]	-2.1%
COc1cc(/C=C(/C#N)C(=O)Nc2ccccc2)ccc1OCc1ccc(C(=O)O)cc1	·	56.2µM*	-9.6%	?	56.2µM*
COc1ccc(/C=C/C(=O)Oc2cc(C)[nH]c(=O)c2[N+](=O)[O-])cc1OC	·	31.6µM*	13.5%	-33.3%	3.9%
Cc1c(C(=O)Nc2cccc(F)c2)oc2c1-c1nn(Cc3c(F)cccc3Cl)cc1CC2	·	-17.8%	64.6%	17.9%[59 µM]	33.4%
SMILES	L3MBTL1 block	JMJD2A Tudor inh	HP1b binding inh	G9a inh	BAZ2B block
CCOc1cc(NC(=O)c2ccccn2)c(OCC)cc1NC(=O)CC(C)C	5.5%	20µM*	-9.9%	11.1%[59 µM]	7.0%
COc1ccc2[nH]cc(CCN=C(NC(=O)c3ccccc3F)Nc3nc(C)cc(C)n3)c2c1	·	-27.2%	56.8%	20.1%[59 µM]	4.4%
CCOC(=O)CNC(=O)CSc1nc2nc(C)c(Br)cc2[nH]1	-3.4%	-2.1%	44.2%	35.5µM*	2.8%
COc1ccccc1-c1cc(C(F)(F)F)nc(S(C)(=O)=O)n1	·	-8.1%	90.4%	?	-5.6%
CCCCCCCC[n+]1c(C)n(-c2ccccc2)c2ccc(NC(C)=O)cc21	-3.4%	-4.2%	32.5%	39.8µM*	-16.6%
CCCc1cc(=O)[nH]c(SCC(=O)c2cc(C)n(C3CC3)c2C)n1	-4.8%	-29.4%	-10.8%	·	?
CCc1ccc(-n2c(=O)c3sc4ccccc4c3n(Cc3cccc(F)c3)c2=O)cc1	·	-5.0%	47.2%	5.6%[59 µM]	5.5%
COc1ccccc1NS(=O)(=O)c1ccc(O)c(C(=O)OCc2cccc([N+](=O)[O-])c2)c1	-10.9%	-23.9%	7.9%	-6.8%	·
CCN(CC)C(=O)c1sc2c(c1C)c(=O)n(CCc1ccccc1)c(=O)n2Cc1ccc(F)cc1Cl	·	-32.0%	32.3%	-4.2%[59 µM]	-1.1%
CCOC(=O)c1c(C)[nH]c(C2=NNC(=NC3CC3)SC2)c1C	-20.8%	?	?	17.8µM*	-31.7%
O=C(Cn1c(=O)oc2cc(S(=O)(=O)N3CCCCC3)ccc21)Nc1cccc(Cl)c1	·	-9.5%	21.8%	-7.2%[59 µM]	?
COc1cccc(Nc2nc(NCCO)c3ccccc3n2)c1	·	-34.6%	11.0%	?	-11.6%
Cc1cc(S(=O)(=O)N(C)CCc2ccccc2)ccc1-n1cnnn1	-9.4%	5.9%	26.4%	4.0%	0.2%
COc1ccc(NC2CCCN(C(=O)CCN3CCOCC3)C2)cc1 (stereo not given)	·	-11.7%	20.2%	?	10.0%
S=c1nc[nH]c2c1ncn2C1CCCO1 (stereo not given)	-12.0%	2µM*	-16.5%[57 µM]	10µM*	?
C[C@H](Cc1ccc(O)c(O)c1)[C@@H](C)Cc1ccc(O)c(O)c1	·	·	·	0.794µM*	·
CC(C)CC(=O)NCC(c1ccc2c(c1)OCO2)N1CCN(c2ccccc2F)CC1 (stereo not given)	·	-14.8%	21.7%[57 µM]	0.9%[59 µM]	0.7%
CC1CCCCN1C(=O)c1cccc(NC2=C(Cl)C(=O)N(Cc3ccccc3)C2=O)c1 (stereo not given)	-8.8%	?	12.4%	-12.1%[12.7 µM]	-6.8%
NC(=O)NS(=O)(=O)Oc1ccccc1	15.3%	89.1µM*	13.0%	·	-8.8%
COc1ccc(/C=N/NC(=O)CCN2CCN(c3ccccc3)CC2)c(OC)c1OC	-4.5%	-18.5%	18.7%	5.6%	7.6%
C#CCOCCOCCOCCNc1nc(N2CCN(C(=O)CCCCCCCCCCNC(=O)[C@H](CCCCN)n3cc(CCO)nn3)CC2)nc(N2CCN(C(=O)CCCCCCCCCCNC(=O)[C@H](CCCN=C(N)N)n3cc(C[C@@H](C)CC)nn3)CC2)n1	-4.5%	44.7µM*	?	24.4%[2.33 µM]	50.1µM*
Nn1c(Cc2cccc3ccccc23)nnc1SC1CCOC1=O (stereo not given)	·	89.1µM*	36.7%	?	-37.1%
NS(=O)(=O)c1ccc(NC(=S)NC(=O)c2ccc3c(c2)OCO3)cc1	9.4%	10.0%	16.5%	39.8µM*	-21.7%

Compound activity deposited in PubChem by National Center for Advancing Translational Sciences (NCATS).
